In PubChem BioAssay (NCATS):
Inconclusive results are not listed. Entries that show only a call come without a potency. Calls of active or inactive are those of the source. The call rests on the fitted dose curve; in most records, active means well fitted curve in the direction sought with a large enough effect; inconclusive means small, poorly fitted or top-dose-only effect, or another doubt; inactive means no such curve, though single readings can be large; an effect the other way counts as inactive or inconclusive.

Tests used:
[1] = target: Aldehyde dehydrogenase, mitochondrial (Homo sapiens) (UniProt P05091); test: qHTS for Inhibitors of the Aldehyde Dehydrogenase Family (ALDH2) Primary screen (AID 2061308); conditions: ALDH2 enzyme inhibition qHTS, 1536-well; series mostly up to 56 µM; further: nearly all actives have a fitted effect of over 55% in size
[2] = target: Retinaldehyde dehydrogenase 3 (Homo sapiens) (UniProt P47895); test: qHTS for Inhibitors of the Aldehyde Dehydrogenase Family (ALDH1A3) Primary screen (AID 2061315); conditions: ALDH inhibition qHTS; series mostly up to 56 µM

SMILES | Potency [1] | Potency [2]
Cc1ccc(S(=O)(=O)Nc2cnccc2C(=O)NCc2ccccc2)cc1 | inactive | inactive
Cn1c2cc(Br)sc2c2cnn(Cc3c(F)cccc3F)c(=O)c21 | inactive | inactive
COc1ccc(C2Nc3ccccc3C(=O)N2Cc2ccco2)cc1COc1c(C)cc(NC(C)=O)cc1C (stereo not drawn) | inactive | inactive
O=C1CN(S(=O)(=O)c2c(F)cccc2F)CCN1S(=O)(=O)c1ccc2c(c1)OCCO2 | inactive | inactive
CS(=O)(=O)/C=C/c1nc(Nc2cc(F)cc(F)c2)c2ncn(CC(F)F)c2n1 | inactive | inactive
C/C1=C\CCC2=CC(OC2=O)C(C)(C)/C=C/C1=O (stereo not drawn) | inactive | inactive
Cc1ccccc1S(=O)(=O)N1CCc2cc(-c3nc(NC(=O)Cc4ccc5c(c4)OCO5)sc3C)ccc21 | inactive | inactive
CCCN(C)c1ncnc2ccc(-c3ccc4c(c3)OCO4)cc12 | inactive | inactive
N=c1c2c(ccn1-c1ccccc1)Oc1ccc3ccccc3c1C2c1ccccc1 (stereo not drawn) | inactive | inactive
O=S(=O)(c1ccc2c(c1)OCCO2)N1CCN(S(=O)(=O)c2c(F)cc(F)cc2F)CC1 | inactive | inactive
Cn1c(NC2=NC3(CCCC3)C3=C(CCCC3=O)N2)nc2ccccc21 | inactive | inactive
CC(C)(C#CCSc1nnc(-c2cccc3ccccc23)o1)OC(=O)c1ccc(F)cc1 | inactive | inactive
N#Cc1nc(Nc2cc(F)cc(F)c2)nc(Nc2cc(F)cc(F)c2)n1 | inactive | inactive
O=C(OCC#CCSc1nnc(-c2cccc3ccccc23)o1)c1ccc(F)nc1 | inactive | inactive
